Inconclusive results are not listed. Activity calls are given as the source filed them. Unless noted, calls follow the shape of the dose curve; as a rule, active = well fitted curve in the direction sought with a large enough effect; inconclusive = small, poorly fitted or top-dose-only effect, or another doubt; inactive = no such curve, though single readings can be large; an effect the other way counts as inactive or inconclusive.
Tests used:
[1] = target: Thyrotropin receptor (Homo sapiens) (UniProt P16473); experiment: qHTS Assay for Antagonists of the Thyroid Stimulating Hormone Receptor (AID 488980)
Chain of Thyrotropin receptor (Homo sapiens) (P16473 whole entry, looked up): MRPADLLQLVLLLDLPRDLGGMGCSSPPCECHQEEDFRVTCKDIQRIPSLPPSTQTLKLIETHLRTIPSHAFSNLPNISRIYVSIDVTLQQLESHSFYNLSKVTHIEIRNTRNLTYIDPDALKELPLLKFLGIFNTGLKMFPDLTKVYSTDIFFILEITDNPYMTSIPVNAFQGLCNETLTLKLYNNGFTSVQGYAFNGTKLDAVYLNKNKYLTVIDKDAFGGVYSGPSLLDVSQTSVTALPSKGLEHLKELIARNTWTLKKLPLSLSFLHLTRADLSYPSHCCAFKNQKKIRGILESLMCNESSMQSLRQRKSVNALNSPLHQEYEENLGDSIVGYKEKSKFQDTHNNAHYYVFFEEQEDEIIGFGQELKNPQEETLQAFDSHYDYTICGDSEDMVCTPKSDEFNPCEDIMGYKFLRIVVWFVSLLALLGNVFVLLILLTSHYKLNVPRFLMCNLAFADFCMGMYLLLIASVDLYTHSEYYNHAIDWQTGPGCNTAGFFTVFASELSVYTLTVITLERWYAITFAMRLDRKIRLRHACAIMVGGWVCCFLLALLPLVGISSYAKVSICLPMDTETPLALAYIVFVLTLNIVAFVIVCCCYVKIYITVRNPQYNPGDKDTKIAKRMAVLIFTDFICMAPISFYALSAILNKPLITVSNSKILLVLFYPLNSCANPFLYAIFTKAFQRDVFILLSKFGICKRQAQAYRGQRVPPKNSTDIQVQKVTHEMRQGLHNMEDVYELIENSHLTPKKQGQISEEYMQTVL
Outline: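 TSHR-transfected HEK293 cells (2000/well) in HEPES-buffered HBSS with 70 uM RO 20-1724 were stimulated with 4 nM TSH (EC80, final) in the presence of compound. cAMP was measured by HTRF competition after lysis and 30 min at RT.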

[2] = S16 Schwann cell PMP22 intronic element beta-lactamase assay (AID 624044; calls by dose curve; also: nearly all actives have a fitted effect of over 15% in size); details: S16 rat Schwann cells, PMP22 element beta-lactamase FRET, 24 h; ratio activity, negative = inhibition: at 38.3 µM (top of the series) unless noted
Outline: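 Beta-lactamase reporter under a PMP22 intronic regulatory element in stable S16 rat Schwann cells; 24 h compound exposure. 460 nm blue signal normalized between DMSO (0%) and potassium clavulanate, with 535 nm FRET tracking viability; curves classed by r2 and response.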

[3] = test system: AS120; experiment: qHTS profiling for inhibitors of Plasmodium falciparum proliferation (AID 504749); also: nearly all actives have a fitted effect of over 60% in size; details: P. falciparum in erythrocytes, SYBR Green DNA, 72 h; series mostly up to 28.7 µM
Outline: (§1)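 In a 72 h erythrocytic culture (37 C, humidified, 5% CO2) at 2.5% hematocrit and 0.3% starting parasitemia, compounds were tested; SYBR Green I in detergent lysis buffer stained parasite DNA overnight.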

[4] = test system: ATS189; experiment: as above; details: P. falciparum in erythrocytes, SYBR Green DNA, 72 h; series mostly up to 28.7 µM
Outline: as §1

[5] = test system: CP185; experiment: as above; details: P. falciparum in erythrocytes, SYBR Green DNA, 72 h; series mostly up to 28.7 µM
Outline: as §1

[6] = test system: CP192; experiment: as above; details: P. falciparum in erythrocytes, SYBR Green DNA, 72 h; series mostly up to 28.7 µM
Outline: as §1

[7] = test system: CP194; experiment: as above; details: P. falciparum in erythrocytes, SYBR Green DNA, 72 h; series mostly up to 28.7 µM
Outline: as §1

[8] = test system: CP201; experiment: as above; details: P. falciparum in erythrocytes, SYBR Green DNA, 72 h; series mostly up to 28.7 µM
Outline: as §1

[9] = test system: CP237; experiment: as above; details: P. falciparum in erythrocytes, SYBR Green DNA, 72 h; series mostly up to 28.7 µM
Outline: as §1

[10] = test system: CP238; experiment: as above; details: P. falciparum in erythrocytes, SYBR Green DNA, 72 h; series mostly up to 28.7 µM
Outline: as §1

[11] = test system: CP265; experiment: as above; details: P. falciparum in erythrocytes, SYBR Green DNA, 72 h; series mostly up to 12.8 µM
Outline: as §1

[12] = test system: CP286; experiment: as above; details: P. falciparum in erythrocytes, SYBR Green DNA, 72 h; series mostly up to 28.7 µM
Outline: as §1

[13] = test system: CP305; experiment: as above; details: P. falciparum in erythrocytes, SYBR Green DNA, 72 h; series mostly up to 28.7 µM
Outline: as §1

[14] = test system: DFO2036; experiment: as above; details: P. falciparum in erythrocytes, SYBR Green DNA, 72 h; series mostly up to 28.7 µM
Outline: as §1

[15] = test system: DIV30; experiment: as above; details: P. falciparum in erythrocytes, SYBR Green DNA, 72 h; series mostly up to 28.7 µM
Outline: as §1

[16] = test system: GB4; experiment: as above; details: P. falciparum in erythrocytes, SYBR Green DNA, 72 h; series mostly up to 28.7 µM
Outline: as §1

[17] = test system: HB3; experiment: as above; details: P. falciparum in erythrocytes, SYBR Green DNA, 72 h; series mostly up to 28.7 µM
Outline: as §1

[18] = test system: P94_40; experiment: as above; details: P. falciparum in erythrocytes, SYBR Green DNA, 72 h; series mostly up to 28.7 µM
Outline: as §1

[19] = test system: TAB109; experiment: as above; details: P. falciparum in erythrocytes, SYBR Green DNA, 72 h; series mostly up to 12.8 µM
Outline: as §1

[20] = test system: TAB113; experiment: as above; details: P. falciparum in erythrocytes, SYBR Green DNA, 72 h; series mostly up to 28.7 µM
Outline: as §1

Measured: Potency

Nc1ncnc2c1ncn2[C@@H]1O[C@H](COP(=O)(O)CP(=O)(O)OP(=O)(O)O)[C@H](O)[C@H]1O
inactive: [1]

CC(C)(O)C1C2OC(=O)C1[C@]1(O)C[C@H]3O[C@]34C(=O)O[C@H]2[C@]14C (stereo partly specified) (tested in a mixture with another compound)
not listed: [1]
inactive: all other assays above

NC(Cn1ccc(=O)[nH]c1=O)C(=O)O (stereo unspecified)
inactive: [1]

Oc1ccc2c3c1O[C@H]1[C@@H](O)CC[C@@]4(O)C(C2)N(CC2CCC2)CCC314 (stereo partly specified)
not listed: [1]
inactive: all other assays above

CCN(CC)C(=O)N[C@@H]1C[C@@H]2c3cccc4[nH]cc(c34)C[C@H]2N(C)C1
inactive: [1] | [2]

CCCC[N+]1(C)C2CC(OC(=O)C(CO)c3ccccc3)CC1C1OC12 (stereo unspecified)
not listed: [1]
inactive: all other assays above

— PubChem BioAssay (NCATS)
